Source: PubChem (several laboratories)
Most compounds without a hit are left out; they make up all but 1.8% or so of the library.
PriA SSB inh = inhibitors of Klebsiella pneumoniae PriA binding to SSB C-terminal tail, primary screen, biochemical, AlphaScreen. inhibition, % at 33 µM. PriA–SSB C-terminal tail interaction (Klebsiella pneumoniae). actives 0.6% (n = 430,000). AID 1272365, 2023. AlphaScreen SSBct-PriA binding, biotinylated peptide; in the data active = inhibition mostly above about 37%, no sharp cut-off; inactive = mostly below about 20%;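 also: plate controls were negative control peptide for no effect and reference peptide for full effect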
MazF activator = activators of E. coli MazEF toxin-antitoxin RNase, primary screen, biochemical, fluorescence, uHTS; activation, % at 20 µM; actives 0.32% (n = 350,000); AID 504720, 2011; Endoribonuclease toxin MazF (Escherichia coli (strain K12)), P0AE70; FAM/BHQ RNA-DNA oligo cleavage fluorescence, 5 h; in the data active = activation above about 50%
Target sequence (P0AE70 whole entry, looked up): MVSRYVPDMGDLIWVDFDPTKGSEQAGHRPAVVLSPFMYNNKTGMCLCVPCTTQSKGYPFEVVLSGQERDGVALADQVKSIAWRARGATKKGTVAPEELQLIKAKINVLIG
PrP UTR inh = inhibition of PrP 5' UTR reporter expression | cell-based PrP 5' UTR mRNA reporter, plate reader | inhibition, % (no concentration beside the values) | actives 0.35% (n = 340,000) | AID 488862, 2010; in the data active = inhibition above about 52%; also: 0 = median of the neutral control wells
PfHsp40 rescue = rescue of yeast from PfHsp40 toxicity, primary screen, S. cerevisiae, ATP luminescence; S. cerevisiae expressing PfHsp40, growth rescue; growth rescue, % at 12.5 µM; actives 0.68% (n = 340,000); AID 504582, 2011; in the data active = growth rescue above about 28%, passing the limit was not always enough;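 also: yeast W303a lacking pdr1 and pdr3 grown in galactose medium; growth measured after three days at 30 °C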
PrPC surface inh = inhibitors of human cell surface prion protein PrPC, primary screen, cell-based, TR-FRET. Major prion protein (Homo sapiens), P04156. TR-FRET read-out. inhibition, % at 13.8 µM. actives 0.43% (n = 370,000). AID 720596, 2013; in the data active = inhibition above about 24%; also: 0% = median of the test wells and 100% = reference compound wells
* marks the source's active call; other numbers are inactive results.

What do the screens show for `COc1ccc(-c2nc(C#N)c(N3CCCCCC3)o2)cc1`?
PriA SSB inh: 8; MazF activator: -6; PrP UTR inh: -10; PfHsp40 rescue: 3; PrPC surface inh: 10

How did O=C(CCN1CCOCC1)N/N=C/c1cc(Br)cc(Br)c1O do in these assays?
MazF activator: 3; PrP UTR inh: -10; PfHsp40 rescue: 40*; PrPC surface inh: 6

What do the screens show for `CC(=O)N1CCN(c2ccc(N=Cc3c(O)n(Cc4ccccc4)c(=O)[nH]c3=O)cc2)CC1`?
PriA SSB inh: 0; MazF activator: 77*; PrP UTR inh: -10; PfHsp40 rescue: -2; PrPC surface inh: -8

How did N#C/C(=C\c1cccc(Oc2ccccc2)c1)C(=O)N1CCOCC1 do in these assays?
PriA SSB inh: -12; MazF activator: 7; PrP UTR inh: -16; PfHsp40 rescue: 235*; PrPC surface inh: -2

How did COc1cc(C(=O)/C=C/c2cccnc2)c([N+](=O)[O-])cc1OC do in these assays?
PriA SSB inh: -20; MazF activator: 6; PrP UTR inh: -36; PfHsp40 rescue: 2; PrPC surface inh: -14

What do the screens show for `CCCCCCCC/C=C\CCCCCCCC(=O)NCCO`?
PriA SSB inh: -12; MazF activator: -6; PrP UTR inh: -7; PfHsp40 rescue: 67*; PrPC surface inh: -7

How did CCC(C(=O)OC)n1cnc2scc(-c3ccc(C)c(C)c3)c2c1=O (stereo not given) do in these assays?
PriA SSB inh: -5; MazF activator: 5; PrP UTR inh: -5; PfHsp40 rescue: 166*; PrPC surface inh: -9

How did COc1ccc(-c2cnc(SCC(=O)Nc3nc(C)cs3)n2Cc2ccco2)cc1 do in these assays?
PriA SSB inh: 30*

How did O=c1[nH]cc(-c2ccc(Br)cc2)n1Cc1ccccc1 do in these assays?
PriA SSB inh: 77*; MazF activator: 0; PrP UTR inh: -18; PrPC surface inh: -3

What do the screens show for `COc1ccccc1NC(=O)COc1ccc(C(=O)NC2CCCc3ccccc32)cc1OC` (stereo not given)?
PriA SSB inh: -1; MazF activator: 4; PrP UTR inh: -24; PfHsp40 rescue: 0; PrPC surface inh: 0

What do the screens show for `O=C(NCc1ccc(Cl)cc1)C1CCN(S(=O)(=O)c2ccc(F)cc2)CC1`?
PriA SSB inh: -9; MazF activator: 1; PrP UTR inh: -3; PfHsp40 rescue: 0; PrPC surface inh: 0

Results for Oc1cc(O)cc(/C=C/c2ccc(O)c(O)c2)c1 ?
PriA SSB inh: 0; MazF activator: 118*; PrP UTR inh: -123; PfHsp40 rescue: -3; PrPC surface inh: -2

Results for O=C(N1CCCCCC1)N1CCN(C(=O)N2CCCCC2)CC1 ?
PriA SSB inh: -1; MazF activator: 2; PrP UTR inh: -6; PfHsp40 rescue: 1; PrPC surface inh: -1

What do the screens show for `CN(Cc1cccc(Cl)c1Cl)c1ccc(S(=O)(=O)N2CCCCC2)cc1[N+](=O)[O-]`?
PriA SSB inh: 18; MazF activator: -1; PrP UTR inh: -16; PfHsp40 rescue: -1; PrPC surface inh: 3

What do the screens show for `CCN1/C(=C/C=C/c2sc3ccccc3[n+]2CC)Sc2ccccc21`?
MazF activator: -457; PrP UTR inh: 17; PfHsp40 rescue: 254*

Results for COc1ccc(OC)c(/C=C2\SC(=NNC(=O)c3ccc4ccccc4c3)NC2=O)c1 ?
PriA SSB inh: -8

What do the screens show for `COc1ccccc1CN1CC(C(=O)NCc2cccc(C)n2)CCC1=O` (stereo not given)?
PriA SSB inh: 7; MazF activator: 0; PrP UTR inh: -5; PfHsp40 rescue: 0; PrPC surface inh: 1

What do the screens show for `O=C(N/N=C/c1ccc[nH]1)c1sc2ccccc2c1Cl`?
MazF activator: 12; PrP UTR inh: -24; PfHsp40 rescue: 498*; PrPC surface inh: 8

How did O=C(O)c1nccnc1-c1nc2ccccc2s1 do in these assays?
PriA SSB inh: -1

How did O=C(CSc1ncccn1)N1CCc2ccccc2C1 do in these assays?
PriA SSB inh: 3; MazF activator: 5; PrP UTR inh: -20; PfHsp40 rescue: -1; PrPC surface inh: 4

What do the screens show for `CCCCn1c(NS(=O)(=O)c2ccc(Cl)cc2)c(C(=O)OCC)c2nc3ccccc3nc21`?
PriA SSB inh: 68*

Results for N=c1c(C(=O)NCC2CCCO2)cc2c(=O)n3ccccc3nc2n1C1CCCCC1 (stereo not given) ?
PriA SSB inh: -5; MazF activator: 3; PrP UTR inh: 3; PfHsp40 rescue: 1; PrPC surface inh: -21

How did COc1ccc(Cl)cc1NC(=O)COC(=O)/C=C/c1c(C)nn(C2CCS(=O)(=O)C2)c1Cl (stereo not given) do in these assays?
PriA SSB inh: -29; MazF activator: -2; PrP UTR inh: -5; PfHsp40 rescue: 1; PrPC surface inh: 4
